According to PubChem BioAssay:
Active and inactive are the calls of the source.

How the values were obtained:
[1] = biological target: Albumin (Bos taurus) (UniProt P02769); experiment: compounds binding labelled BSA control protein – biochemical, small-molecule microarray, Alexa647 label, 635/667 nm fluorescence, artefact control for SMM control protein annotation, profiling panel (AID 1118); conditions: BSA-A647 binding, fluorescence 635 nm, higher = more signal;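 also: score merges 667 nm emission intensity and signal-to-noise per printed compound spot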
Albumin (Bos taurus), sequence (P02769 whole entry, looked up): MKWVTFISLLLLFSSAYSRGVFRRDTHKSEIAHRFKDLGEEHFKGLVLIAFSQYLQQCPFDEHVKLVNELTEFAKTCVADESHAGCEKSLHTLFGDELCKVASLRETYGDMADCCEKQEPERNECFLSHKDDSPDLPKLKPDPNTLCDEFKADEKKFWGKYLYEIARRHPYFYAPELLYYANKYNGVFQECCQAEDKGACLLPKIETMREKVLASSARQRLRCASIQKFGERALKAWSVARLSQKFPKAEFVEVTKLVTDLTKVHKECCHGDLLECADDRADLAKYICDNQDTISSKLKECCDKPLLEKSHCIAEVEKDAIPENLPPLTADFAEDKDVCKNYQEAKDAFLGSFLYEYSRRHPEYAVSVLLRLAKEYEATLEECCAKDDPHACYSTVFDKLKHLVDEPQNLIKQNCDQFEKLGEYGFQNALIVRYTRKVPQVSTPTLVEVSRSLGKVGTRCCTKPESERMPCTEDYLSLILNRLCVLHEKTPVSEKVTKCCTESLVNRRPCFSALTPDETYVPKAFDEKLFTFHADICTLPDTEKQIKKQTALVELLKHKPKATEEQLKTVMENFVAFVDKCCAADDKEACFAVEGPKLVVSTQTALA

[2] = probe aXIP binding to arrayed compounds – biochemical, NeuroSMM set, 635/667 nm fluorescence, primary screen (AID 1119); conditions: small-molecule microarray, higher = more signal, called active from +8 up or from −8 down;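 also: probe is the protein aXip251-270 applied at 1 µg/mL to compound-printed slides; binding of probe to printed compounds measured as 667 nm fluorescence plus signal to noise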
[3] = probe aNOTCH3 binding on compound microarray – biochemical, small-molecule microarray, 635/667 nm fluorescence, primary screen (AID 1120); conditions: higher = more signal;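 also: probe is a biotin-tagged antibody raised against NOTCH3 rather than NOTCH3 protein; score merges spot fluorescence near 667 nm with spot signal to noise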
[4] = probe aNOTCH2 binding on compound microarray – biochemical, small-molecule microarray, 635/667 nm fluorescence, primary screen (AID 1121); conditions: higher = more signal;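 also: score merges feature fluorescence read at 667 nm with its signal to noise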
[5] = biological target: Carbonic anhydrase 2 (Homo sapiens) (UniProt P00918); experiment: compounds binding carbonic anhydrase 2 – biochemical, small-molecule microarray, Alexa647-labelled CAII, profiling panel (AID 1122); conditions: CAII-A647 binding fluorescence, higher = more signal
[6] = COS7 lysate on small-molecule microarray, probe aHis, 635 nm (AID 1123); conditions: COS7 cell lysate, fluorescence, higher = more signal;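 also: z-score combines 667nm fluorescence intensity with signal-to-noise per printed compound spot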
[7] = probe aLAP1 signal on lysate-treated microarray – cell lysate, small-molecule microarray, COS7 lysate, primary screen (AID 1124); conditions: probe aLAP1, fluorescence, higher = more signal;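 also: lysate comes from COS7 cells expressing LAP1 and is applied at 0.3 µg/mL; score merges spot fluorescence near 667 nm with signal-to-noise over triplicate slides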
[8] = test system: Sam68 (KHDRBS1); experiment: compounds binding KHDRBS1 protein – biochemical, small-molecule microarray, 635 nm fluorescence, primary screen (AID 1125); conditions: higher = more signal;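 also: score merges 667 nm channel intensity with signal to noise over triplicate slides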
[9] = test system: Chordin-like protein 2 (CHRDL2); experiment: compounds binding chordin-like 2 – biochemical, small-molecule microarray, 635 nm fluorescence, primary screen (AID 1126); conditions: fluorescence 635 nm, higher = more signal;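 also: printed compound slides probed with Chrdl2 protein at 4 µg/mL for 1 h at 4 C; score merges 667 nm emission intensity with signal to noise over three replicate slides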
[10] = biological target: Concanavalin-A (Canavalia ensiformis) (UniProt P02866); experiment: compounds binding concanavalin A lectin – biochemical, small-molecule microarray, Alexa647 label, 635 nm, artefact control for SMM control protein annotation, primary screen (AID 1127); conditions: ConA-A647 binding fluorescence, higher = more signal;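 also: z combines 667 nm emission intensity with signal-to-noise across three replicate slides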
Concanavalin-A (Canavalia ensiformis), sequence (P02866 whole entry, looked up): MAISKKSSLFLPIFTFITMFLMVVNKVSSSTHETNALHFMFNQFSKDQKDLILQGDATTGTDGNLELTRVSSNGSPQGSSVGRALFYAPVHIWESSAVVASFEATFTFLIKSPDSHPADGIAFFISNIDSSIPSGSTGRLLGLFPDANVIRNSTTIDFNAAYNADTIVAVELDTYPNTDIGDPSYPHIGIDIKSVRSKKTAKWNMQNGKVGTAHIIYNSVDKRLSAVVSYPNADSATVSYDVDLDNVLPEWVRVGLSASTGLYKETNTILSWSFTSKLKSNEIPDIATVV

[11] = compounds binding Alexa647 anti-His antibody – biochemical, small-molecule microarray, 635 nm fluorescence, artefact control for SMM control protein annotation, primary screen (AID 1128); conditions: higher = more signal;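 also: score merges feature fluorescence with signal-to-noise for each printed compound spot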
[12] = test system: Human papillomavirus type 1a E7 protein (residues 1-88); experiment: HPV1a E7 small-molecule binders, primary screen, biochemical, small-molecule microarray, residues 1-88, 635 nm (AID 1129); conditions: small-molecule microarray binding, fluorescence 635 nm; higher = more signal
[13] = biological target: Focal adhesion kinase 1 (Homo sapiens) (UniProt Q05397); experiment: PTK2 protein binding on printed compound slides – biochemical, small-molecule microarray, 635/667 nm fluorescence, BSA, DTT, primary screen (AID 1130); conditions: 635 nm fluorescence, higher = more signal;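 also: composite of spot emission at 667 nm and signal to noise over triplicate slides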
Focal adhesion kinase 1 (Homo sapiens), sequence (Q05397 whole entry, looked up): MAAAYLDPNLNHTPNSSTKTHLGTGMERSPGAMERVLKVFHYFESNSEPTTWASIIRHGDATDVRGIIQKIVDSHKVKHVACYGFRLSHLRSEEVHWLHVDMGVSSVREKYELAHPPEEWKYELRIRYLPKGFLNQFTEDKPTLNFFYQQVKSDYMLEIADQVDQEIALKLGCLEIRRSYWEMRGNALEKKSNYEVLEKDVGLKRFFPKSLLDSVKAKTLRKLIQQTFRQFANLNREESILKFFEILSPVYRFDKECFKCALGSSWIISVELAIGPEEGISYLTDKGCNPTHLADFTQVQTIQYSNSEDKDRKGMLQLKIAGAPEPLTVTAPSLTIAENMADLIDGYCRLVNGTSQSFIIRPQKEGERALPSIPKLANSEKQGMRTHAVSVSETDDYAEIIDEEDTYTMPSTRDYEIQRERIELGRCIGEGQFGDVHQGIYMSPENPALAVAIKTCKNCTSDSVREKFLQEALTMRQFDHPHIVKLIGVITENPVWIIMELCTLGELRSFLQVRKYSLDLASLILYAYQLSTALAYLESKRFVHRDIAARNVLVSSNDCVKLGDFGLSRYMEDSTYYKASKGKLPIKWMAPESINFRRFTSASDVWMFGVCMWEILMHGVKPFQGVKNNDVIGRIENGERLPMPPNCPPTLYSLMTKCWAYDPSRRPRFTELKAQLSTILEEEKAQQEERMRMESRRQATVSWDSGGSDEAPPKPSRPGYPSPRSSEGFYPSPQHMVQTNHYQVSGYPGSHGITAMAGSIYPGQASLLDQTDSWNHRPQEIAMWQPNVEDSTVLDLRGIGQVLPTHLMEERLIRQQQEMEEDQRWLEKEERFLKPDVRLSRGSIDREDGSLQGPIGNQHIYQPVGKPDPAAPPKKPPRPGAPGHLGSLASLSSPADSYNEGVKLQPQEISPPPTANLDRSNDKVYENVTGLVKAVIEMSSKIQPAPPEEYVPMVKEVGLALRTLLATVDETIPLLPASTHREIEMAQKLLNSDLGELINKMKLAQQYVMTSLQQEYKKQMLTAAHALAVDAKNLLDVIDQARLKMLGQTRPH

[14] = test system: Fibrinogen (Alexa647-labelled); experiment: Alexa647-fibrinogen binding to printed small molecules – biochemical, small-molecule microarray, 635/667 nm fluorescence, artefact control for SMM control-protein annotation, profiling panel (AID 1131); conditions: fibrinogen-A647 binding fluorescence, higher = more signal;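 also: z-score merges 667 nm fluorescence with per-spot signal-to-noise over triplicate slides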
[15] = biological target: Follistatin (Homo sapiens) (UniProt P19883); experiment: FST protein binding to printed compounds – biochemical, small-molecule microarray, 635/667 nm fluorescence, primary screen (AID 1132); conditions: 635 nm fluorescence, higher = more signal
Follistatin (Homo sapiens), sequence (P19883 whole entry, looked up): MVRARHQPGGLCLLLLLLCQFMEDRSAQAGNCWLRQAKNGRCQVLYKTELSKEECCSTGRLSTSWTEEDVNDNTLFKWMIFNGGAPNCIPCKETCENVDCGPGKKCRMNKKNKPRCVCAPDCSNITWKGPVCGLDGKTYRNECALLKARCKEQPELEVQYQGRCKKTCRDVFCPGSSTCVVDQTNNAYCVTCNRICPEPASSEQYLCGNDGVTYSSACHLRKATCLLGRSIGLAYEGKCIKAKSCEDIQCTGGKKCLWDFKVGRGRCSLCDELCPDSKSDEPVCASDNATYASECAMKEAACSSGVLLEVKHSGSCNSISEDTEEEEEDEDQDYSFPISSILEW

[16] = biological target: Fibroblast growth factor 2 (Homo sapiens) (UniProt P09038); experiment: basic fibroblast growth factor binding to printed compounds – biochemical, small-molecule microarray, 635/667 nm fluorescence, primary screen (AID 1133); conditions: FGF2, fluorescence 635/667, higher = more signal
Fibroblast growth factor 2 (Homo sapiens), sequence (P09038 whole entry, looked up): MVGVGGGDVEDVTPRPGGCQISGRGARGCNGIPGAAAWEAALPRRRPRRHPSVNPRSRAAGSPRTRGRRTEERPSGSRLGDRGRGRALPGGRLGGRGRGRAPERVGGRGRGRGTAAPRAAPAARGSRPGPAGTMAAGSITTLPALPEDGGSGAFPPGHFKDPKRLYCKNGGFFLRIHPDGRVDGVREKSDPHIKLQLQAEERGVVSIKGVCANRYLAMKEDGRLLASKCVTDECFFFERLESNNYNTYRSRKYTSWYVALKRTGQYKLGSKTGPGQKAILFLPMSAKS

[17] = JC-1 mitochondrial potential readout, lung cancer cells – cell-based, A549, JC-1 fluorescence, basal, 24 h, 100 nL, profiling panel (AID 1138); conditions: higher = more signal;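 also: A549 lung adenocarcinoma cells under basal conditions with no added stimulus; test concentration not given here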
[18] = test system: Lefty1; experiment: Lefty1 protein binding to printed compounds – biochemical, small-molecule microarray, 635/667 nm fluorescence, primary screen (AID 1139); conditions: fluorescence 635/667, higher = more signal
[19] = test system: wheat germ agglutinin (Triticum aestivum), Alexa647-labelled; experiment: Alexa647-WGA lectin binding to printed small molecules – biochemical, small-molecule microarray, 635/667 nm fluorescence, artefact control for SMM control-protein annotation, profiling panel (AID 1140); conditions: WGA-A647 binding, 635 nm fluorescence, higher = more signal;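 also: score merges 667 nm feature emission with signal to noise over triplicate slides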
[20] = biological target: Luciferin 4-monooxygenase (Photinus pyralis) (UniProt P08659); experiment: inhibition of purified Photinus pyralis luciferase – biochemical, luminescence, purified enzyme, 2006 set, primary screen (AID 1141); conditions: purified firefly luciferase, SteadyGlo luminescence, 30 min; higher = more signal, called active from +8 up or from −8 down;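 also: cell-free assay with purified firefly luciferase at 100 ng per well in PBS; test concentration not given here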
Luciferin 4-monooxygenase (Photinus pyralis), sequence (P08659 whole entry, looked up): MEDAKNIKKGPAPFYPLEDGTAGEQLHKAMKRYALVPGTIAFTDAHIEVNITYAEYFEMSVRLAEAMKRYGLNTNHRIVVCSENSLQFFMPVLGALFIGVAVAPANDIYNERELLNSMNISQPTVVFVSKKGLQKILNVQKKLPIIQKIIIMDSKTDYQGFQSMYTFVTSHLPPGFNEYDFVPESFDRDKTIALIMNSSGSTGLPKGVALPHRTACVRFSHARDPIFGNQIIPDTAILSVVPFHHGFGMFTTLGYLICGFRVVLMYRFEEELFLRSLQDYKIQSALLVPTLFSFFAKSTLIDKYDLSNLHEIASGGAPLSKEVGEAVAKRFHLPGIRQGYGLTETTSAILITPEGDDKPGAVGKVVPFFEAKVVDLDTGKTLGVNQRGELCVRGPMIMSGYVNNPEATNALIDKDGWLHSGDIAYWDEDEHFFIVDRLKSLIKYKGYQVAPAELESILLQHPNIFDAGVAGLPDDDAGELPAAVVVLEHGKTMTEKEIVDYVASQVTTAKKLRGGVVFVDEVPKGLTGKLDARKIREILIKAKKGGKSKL

| SMILES | composite z-score [1] | composite Z-score [2] | composite z-score [3] | composite z-score [4] | composite z-score [5] | composite z-score [6] | composite z-score [7] | composite z-score [8] | composite z-score [9] | composite z-score [10] | composite z-score [11] | composite z-score [12] | composite z-score [13] | composite z-score [14] | composite z-score [15] | composite z-score [16] | z-score [17] | composite z-score [18] | composite z-score [19] | z-score [20] |
| --- | --- | --- | --- | --- | --- | --- | --- | --- | --- | --- | --- | --- | --- | --- | --- | --- | --- | --- | --- | --- |
| COc1cc(OC)c(C(O)C2C=CC3C(=O)N(c4ccccc4)C(=O)C3N2Nc2ccc(C(C)C)cc2)cc1Br (stereo not given) | 0.971 | -0.382 (inactive) | 0.274 | 0.236 | 0.426 | 2.76 | 0.231 | 1.28 | 0.1 | 1.07 | -0.0881 | 1.21 | 0.441 | 0.885 | 0.806 | 0.0421 | 0.568 | -0.112 | 1.2 | -1.71 (inactive) |
| O=C1C[C@@](C(=O)NCc2ccccc2)(c2ccc([N+](=O)[O-])cc2)[C@@H](c2ccc(CO)cc2)N1C1CCCCC1 | -0.77 | 1.06 (inactive) | 0.14 | 0.0847 | 0.317 | 2.89 | 1.76 | 1.03 | 0.575 | 1.07 | 1.25 | 1.15 | 1.02 | 0.955 | 1.12 | 1.05 | 0.966 | 0.294 | 0.706 | -0.238 (inactive) |
| COc1ccc([Si](C)(C)[C@@H]2[C@@H](CC(=O)N(CCO)Cc3ccccc3)O[C@]3(C(=O)N(Cc4ccc(N5C(=O)c6cccc7cccc5c67)cc4)c4ccccc43)[C@H]2C)cc1 | -0.806 | 0.267 (inactive) | 0.0496 | -0.126 | 0.283 | 1.12 | 0.284 | 0.956 | 0.307 | 1.12 | 2.39 | 0.65 | 0.369 | 0.674 | 0.552 | 0.943 | -0.216 | 0.449 | 0.934 | -0.389 (inactive) |
| CC(C)C(=C=CC[C@H](O)c1ccccc1OCCO)C[C@H](O)c1cc(Cl)cc(Cl)c1O | 0.791 | -0.275 (inactive) | 0.141 | -0.106 | 0.664 | 1.48 | 0.114 | 1.31 | -0.114 | 1.14 | -0.287 | 1.15 | 0.0701 | 0.866 | 1.09 | 0.285 | 0.686 | 1.27 | 1.16 | -1.38 (inactive) |
| CCOC(=O)c1cn(C[C@H](Cc2ccccc2)NC(=O)N[C@H](CO)CCc2oc(C(C)=O)c(C(=O)OC)c2C(=O)OC)nn1 | 0.576 | 0.511 (inactive) | 0.269 | -0.123 | 0.443 | 1.57 | 0.131 | 1.3 | 1.17 | 0.883 | 0.0033 | 1.18 | 0.123 | 0.812 | 1.31 | 1.66 | -0.391 | 1.59 | 0.493 | 0.783 (inactive) |
| CCOC(=O)C[C@H]1[C@H](OC(=O)c2ccccc2-c2ccccc2)[C@@H](NC(=O)c2ccc3ccccc3c2)c2cc(OCCCO)ccc2N1C(=O)Cc1ccc(OC)cc1 | 0.227 | 0.25 (inactive) | -0.186 | -0.101 | -0.165 | 0.14 | 0.232 | -0.868 | -0.341 | -0.12 | -0.262 | -0.191 | 0.0564 | 0.805 | 0.0992 | -0.0445 | 0.847 | -0.0328 | -0.178 | -0.146 (inactive) |
| CC(C)NC(=O)[C@@H]1c2ccccc2C(=O)N(Cc2ccc(OC(F)(F)F)cc2)[C@H]1c1ccc(CO)cc1 | -0.215 | -0.194 (inactive) | 0.503 | 0.321 | 0.268 | 1.35 | 0.651 | 1.3 | 0.215 | 0.882 | 0.7 | 1.18 | 0.344 | 0.529 | 1.34 | 1.22 | 0.107 | 0.868 | 0.45 | 0.441 (inactive) |
| C[C@@H]1ON(c2ccccc2)[C@H](c2ccccc2)[C@H]1C(=O)O | -0.189 | -0.107 (inactive) | -0.0971 | -0.0846 | 0.685 | -0.0056 | 0.361 | 0.0005 | 0.204 | -0.0755 | 0.468 | 0.212 | 0.209 | 0.722 | 1.3 | 0.931 | -0.152 | 0.309 | 0.607 | -0.0018 (inactive) |
| COC(=O)c1cccc([C@H]2OC(=CC(=O)OC(C)C)C[C@@H](c3cccc(C(=O)OC)c3)O2)c1 | 0.937 | 0.587 (inactive) | 0.455 | -0.118 | 0.745 | 1.78 | 0.93 | 1.29 | -0.338 | 1.2 | 1.51 | 1.24 | 1.09 | 1 | 1.11 | 0.748 | -0.562 | 0.679 | 0.961 | -1.74 (inactive) |
| Cc1ccc(S[C@]2(C(=O)NCC(F)(F)F)CC(=O)N(Cc3ccccc3C(F)(F)F)[C@@H]2c2ccc(CO)cc2)cc1 | -0.0912 | 0.0348 (inactive) | -0.233 | -0.0861 | 0.653 | 1.24 | 1.26 | -0.556 | -1.45 | -0.87 | -0.344 | -0.481 | -1.09 | -0.563 | -1.11 | -0.826 | -0.144 | -1.44 | -0.564 | 0.714 (inactive) |
